In all, about 5,500 compounds went through this assay and about 2,000 (36%) were called active. Not shown: some 18% with an inconclusive outcome. No stated cut-off is given here; in the data, active means normalized growth mostly below about 0.91 (no sharp cut-off); inconclusive means no clear call, values can overlap the other calls; inactive means mostly above about 0.92. This is one part of the list.
Test: chemical genetic growth profiling, strain panel (AID 1159580);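 further: tested at 20 µM; growth read once vehicle control cultures reached saturation at 30 °C; 1 = growth at the plate median or of vehicle wells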
Settings: growth OD

Measured: normalized growth

CN(C)c1ccc(C(=O)NN)cc1
inactive: S. cerevisiae deletion strains, locus YAL013W, strain DEP1, stronger effect = lower value 1.02 | S. cerevisiae deletion strains, locus YBR229C, strain ROT2, stronger effect = lower value 1.02 | S. cerevisiae deletion strains, locus YDL101C, strain DUN1, stronger effect = lower value 1.02 | S. cerevisiae deletion strains, locus YDL134C, strain PPH21, stronger effect = lower value 1.01 | S. cerevisiae deletion strains, locus YDR150W, strain NUM1, stronger effect = lower value 0.924 | S. cerevisiae deletion strains, locus YEL061C, strain CIN8, stronger effect = lower value 0.99 | S. cerevisiae deletion strains, locus YGR078C, strain PAC10, stronger effect = lower value 1.01 | S. cerevisiae deletion strains, locus YHR030C, strain SLT2, stronger effect = lower value 1.08 | S. cerevisiae deletion strains, locus YHR087W, strain rtc3, stronger effect = lower value 1.03 | S. cerevisiae deletion strains, locus YJL187C, strain SWE1, stronger effect = lower value 1.01 | S. cerevisiae deletion strains, locus YJR043C, strain POL32, stronger effect = lower value 1.02 | S. cerevisiae deletion strains, locus YJR075W, strain HOC1, stronger effect = lower value 1 | S. cerevisiae deletion strains, locus YKL190W, strain CNB1, stronger effect = lower value 1.01 | S. cerevisiae deletion strains, locus YLR039C, strain RIC1, stronger effect = lower value 1.14 | S. cerevisiae deletion strains, locus YLR058C, strain SHM2 (second series), stronger effect = lower value 1.02 | S. cerevisiae deletion strains, locus YLR085C, strain ARP6, stronger effect = lower value 0.96 | S. cerevisiae deletion strains, locus YLR262C, strain YPT6, stronger effect = lower value 1.15 | S. cerevisiae deletion strains, locus YML094W, strain GIM5, stronger effect = lower value 1.01 | S. cerevisiae deletion strains, locus YMR219W, strain ESC1, stronger effect = lower value 1.01 | S. cerevisiae deletion strains, locus YMR263W, strain SAP30, stronger effect = lower value 0.992 | S. cerevisiae deletion strains, locus YNL153C, strain GIM3, stronger effect = lower value 1.02 | S. cerevisiae deletion strains, locus YNL298W, strain CLA4 (second series), stronger effect = lower value 1 | S. cerevisiae deletion strains, locus YNL322C, strain KRE1, stronger effect = lower value 1 | S. cerevisiae deletion strains, locus YNR030W, strain Alg12, stronger effect = lower value 1.01 | S. cerevisiae deletion strains, locus YPL055C, strain LGE1, stronger effect = lower value 0.954 | S. cerevisiae deletion strains, locus YPL241C, strain CIN2, stronger effect = lower value 0.997 | S. cerevisiae deletion strains, locus YPR135W, strain CTF4, stronger effect = lower value 1 | S. cerevisiae strains, strain wild type, stronger effect = lower value 1.02

Reference: PubChem BioAssay AID1159580 (chemical genetic matrix, 2015)
